Bioassay records: PubChem BioAssay, National Center for Advancing Translational Sciences (NCATS)
The list is not random: actives were taken first. Their share in the collection is about 1.7%.
PTHR1 agonist: agonists of human PTHR1 parathyroid hormone receptor | HEK293 GP2 PTHR1 cells, GloSensor cAMP luminescence, 1 h | Potency, µM (top dose mostly 115 µM), without a hit: at the top dose activation, hits mostly activators | 410,000 tested, 0.075% active; also: nearly all actives have a fitted effect of over 55% in size
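HEK-293-derived GP2 cells expressing PTHR1 and a GloSensor cAMP reporter, 3,000/well, plated overnight, given luciferin plus IBMX (each 0.5 mM as added) for 1 h at 37 °C, then compound for 1 h at 37 °C. Luminescence was read after 15 min at room temperature.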
GLP1R ag: agonists of human GLP-1 receptor. P43220. HEK293 GLP-1R CRE-luciferase, luminescence, 4-6 h; cells express a hypersensitive GLP-1R form. Potency, µM (doses to about 45.6 µM), for inactives: at the top dose activation, hits mostly activators. 380,000 tested, 0.007% active. AID 624172; also: % of control where 0% means no effect
Target sequence (P43220 whole entry, looked up): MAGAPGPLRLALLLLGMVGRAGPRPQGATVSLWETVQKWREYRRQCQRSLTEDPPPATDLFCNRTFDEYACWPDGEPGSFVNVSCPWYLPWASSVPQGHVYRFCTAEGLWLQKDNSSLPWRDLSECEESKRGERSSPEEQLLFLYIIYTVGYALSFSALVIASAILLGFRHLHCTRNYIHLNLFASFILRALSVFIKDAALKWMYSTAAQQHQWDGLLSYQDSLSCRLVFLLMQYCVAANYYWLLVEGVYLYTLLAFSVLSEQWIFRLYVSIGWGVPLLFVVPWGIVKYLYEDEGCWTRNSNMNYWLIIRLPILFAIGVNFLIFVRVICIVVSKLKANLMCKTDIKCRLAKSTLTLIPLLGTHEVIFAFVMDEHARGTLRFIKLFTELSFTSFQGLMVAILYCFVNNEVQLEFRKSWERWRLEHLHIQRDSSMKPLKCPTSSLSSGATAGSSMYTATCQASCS
GLP-1R inv ag: inverse agonists of human GLP-1 receptor; P43220; HEK293 GLP-1R CRE-luciferase, luminescence, 24 h; GLP-1R form is constitutively active; Potency, µM (highest dose often 38.3 µM), for the others: at the top dose activity change, negative = inhibition, actives largely listed as inhibitors; 410,000 tested, 1.6% active; AID 624417; also: % is scaled to controls: 0 for no effect and ±100 for the full control effect; nearly all actives have a fitted effect of over 55% in size
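Stable HEK293 clone (constitutively active GLP-1R + cAMP-response luciferase); 200 cells/uL plated, 12 h pre-culture, compound 24 hr, 37 deg C/5% CO2; detection reagent 12 min RT; luminescence.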
GLP1R cytotox: cytotoxicity in counter-screen for GLP-1R inverse agonists | Potency, µM (top dose mostly 38.3 µM), inactives show at the highest dose activity change, negative = inhibition, most hits filed as inhibitors | 410,000 tested, 0.13% active | HEK293 cAMP-luciferase reporter cells, luminescence, 24 h | AID 624418;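 also: loss of luciferase light is scored as toxicity; % is scaled to controls: 0 for no effect and ±100 for the full control effect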
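MLSMR compounds, 24 hr on cells at 37 deg C/5% CO2; luminescence after luciferase reagent (12 min RT). Inhibition counted as the undesired cytotoxic outcome.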
* hit, by the source's call; i = inactive; ? = inconclusive; nt = not tested or not shown; [ ] = dose if it differs, or a comment. Calls follow the shape of the dose curve; as a rule, active = well fitted curve in the direction sought with a large enough effect; inconclusive = small, poorly fitted or top-dose-only effect, or another doubt; inactive = no such curve, though single readings can be large; an effect the other way counts as inactive or inconclusive. Potency is read from the fitted curve at half-maximal effect.

SMILES | PTHR1 agonist | GLP1R ag | GLP-1R inv ag | GLP1R cytotox
Cc1cccc(S(=O)(=O)Nc2cc(Cl)ccc2N2CCOCC2)c1 | -14% | 7% | 10µM* | -2%
C/C(=N\NC(=S)NCc1ccccc1)c1cccc(Br)c1 | -1% | 27% | 8.9µM* | ?
CC(Oc1cccc(Cl)c1)C(=O)Nc1cc(S(=O)(=O)N2CCOCC2)ccc1N1CCCCC1 (centres undefined) | i | 17% | 10µM* | 0%
CC(NCC(=O)Nc1cc(S(=O)(=O)N2CCOCC2)ccc1Cl)c1ccc(Cl)cc1Cl (centres undefined) | -32% | 0% | 5.6µM* | -16%
Cc1ccc(OCCCCCN2CCOCC2)cc1 | i | 1% | 6% | 7%
CC/C=C(\C(=O)N[C@H]1C(=O)N2C(C(=O)OCOC(=O)C(C)(C)C)=C(COC(N)=O)CS[C@H]12)c1csc(N)n1 | nt | 0% | nt | nt
O=C(NCc1cccc(Cl)c1)c1cnn2c1NC(c1ccco1)CC2C(F)(F)F (centres undefined) | -15%[57.5 µM] | -7% | 0% | -16%
Cc1ccc(C)c(C(C)NC(=S)NC2CCCCC2)c1 (centres undefined) | -8% | 1% | 2.8µM* | -25%
O=C(NCC(O)c1ccc([N+](=O)[O-])cc1)C(c1ccccc1)c1ccccc1 (centres undefined) | -19% | 15% | ? | -7%
CCOC(=O)c1c(NC(=O)CNC2CCCCC2)sc(C)c1C | -17% | 20% | 4µM* | 27%
CC(C(=O)N1CCCC1)N1CCN(S(=O)(=O)c2ccc(OC(F)(F)F)cc2)CC1 (centres undefined) | i | 0% | -14% | 0%
CCCCSc1nc2c([nH]1)c(=S)n(C)c(=O)n2C | -10% | -7% | ? | ?
CCc1nc2ccccc2n1CCCCOc1ccc(C)cc1 | -31% | nt | 10µM* | 8%
CS(=O)(=O)c1ccc(-c2cccc(NC(=O)c3ccco3)c2)nn1 | -31% | 2% | 6% | -10%
C=C(C)CNC(=S)N=Nc1c(O)[nH]c2ccc([N+](=O)[O-])cc12 | -6% | 10% | -73% | 4.5µM*
S=c1nc2ccccc2c2nc(-c3ccccc3)[nH]n12 | i | -3% | ? | 0.89µM*
Cc1ccc(-c2nc3ccccc3c(=O)n2Cc2ccccc2)cc1 | i | 16% | 3.5µM* | -8%
C=CCc1ccc(OCC(O)CO)c(OC)c1 (centres undefined) | -1% | 1% | -5% | 12%
COc1ccc(/C(C)=N/NC(=S)NCc2ccco2)cc1 | -9% | 23% | 11µM* | ?
COc1cccc(-n2cc(C(=O)Nc3cc(OC)c(OC)c(OC)c3)c3ccccc3c2=O)c1 | -28% | nt | 3% | -14%
CC(C)(C)C(=O)Nc1ccc2nc(SCCOc3ccccc3Cl)sc2c1 | i | nt | ? | -14%
CCCCC(=O)NC(c1ccco1)c1c(O)ccc2ccccc12 (centres undefined) | -4%[57.5 µM] | -5% | 8.9µM* | -7%
CC1CCCC(C)N1C(=O)CSc1nnc(C2CCCCC2)o1 (centres undefined) | i | 0% | 3.2µM* | 1%
CC(C)c1ccc(/C=C(\c2nc3ccccc3[nH]2)S(=O)(=O)c2ccccc2)cc1 | -97% | -20% | ? | -24%
C/C(=N\NC(=S)Nc1cccc(C)c1)c1cc2ccccc2o1 | -12% | 15% | 9%[7.66 µM] | ?
CCOc1ccc(/C=N/NC(=S)NC2CC3C=CC2C3)cc1 (centres undefined) | i | 14% | 3.2µM* | 7%
CCCCCCCCCCCCCCCCCC(=O)OCCO | nt | 6% | nt | nt
O=C(NCC1CCCO1)C(c1cccs1)N(Cc1ccccc1Cl)C(=O)c1ccc(-c2ccccc2)[nH]1 (centres undefined) | i | -16% | 2.5µM* | 0%
CC(C)CN=C(NS(=O)(=O)c1ccccc1)C(Cl)(Cl)Cl | -3% | -24% | 7.9µM* | -1%
O=C(c1ccco1)N(Cc1ccc(Cl)cc1)Cc1ccco1 | -8% | -6% | ? | -5%
